Data reported in PubChem BioAssay (Tox21).
Several values for one entry are separate records, joined by “and”; a condition that tells them apart may be missing. Equal values may be shown once. Inconclusive results are not listed. Where a structure was tested more than once in an assay, its records may differ in their call. Activity calls are given as the source filed them. Unless noted, calls follow the shape of the dose curve; as a rule, active = well fitted curve in the direction sought with a large enough effect in the repeat runs; inconclusive = weak or mixed curves; inactive = no such curve, though single readings can be large; an effect the other way counts as inactive or inconclusive.

How the values were obtained:
[1] = qHTS assay to identify small molecule antagonists of the glucocorticoid receptor (GR) signaling pathway - cell viability counter screen (AID 720693); also: nearly all actives have a fitted effect of over 55% in size
[2] = qHTS assay for identifying genotoxic compounds that show differential cytotoxicity against isogenic chicken DT40 cell lines with known DNA damage response pathways - wild type cell line (AID 743012); also: nearly all actives have a fitted effect of over 60% in size; also: potency is read from the fitted curve at half-maximal effect
How it was run: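 Endpoint: CellTiter-Glo luminescence, 30 min RT. Cells: wild type DT40, 300/well. Exposure: compounds in DMSO, 40 h, 37 C/5% CO2, after ~0.5 h pre-incubation.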

[3] = qHTS assay for identifying genotoxic compounds that show differential cytotoxicity against isogenic chicken DT40 cell lines with known DNA damage response pathways - Rev3 mutant cell line (AID 743014); also: nearly all actives have a fitted effect of over 55% in size; also: potency is read from the fitted curve at half-maximal effect
[4] = qHTS assay for identifying genotoxic compounds that show differential cytotoxicity against isogenic chicken DT40 cell lines with known DNA damage response pathways - Rad54/Ku70 mutant cell line (AID 743015); also: nearly all actives have a fitted effect of over 60% in size; also: potency is read from the fitted curve at half-maximal effect
[5] = qHTS assay to identify small molecule antagonists of the androgen receptor (AR) signaling pathway - cell viability counter screen (AID 743033; also: nearly all actives have a fitted effect of over 45% in size)
[6] = qHTS assay to identify small molecule antagonists of the androgen receptor (AR) signaling pathway using the MDA cell line - cell viability counter screen (AID 743041; also: nearly all actives have a fitted effect of over 45% in size)
How it was run: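 In this qHTS counter assay, fluorescence intensity after CellTiter-Fluor addition indicated viability of MDA-kb2 AR-luc cells given compounds and R1881 for 16 h at 37C.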

[7] = qHTS assay to identify small molecule antagonists of the thyroid receptor (TR) signaling pathway - cell viability counter screen (AID 743064); also: nearly all actives have a fitted effect of over 50% in size; also: potency is read from the fitted curve at half-maximal effect
How it was run: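 Same-well viability check: GH3.TRE-Luc cells stimulated with 1 nM T3 alongside test compound for 23.5 h, followed by CellTiter-Fluor fluorescence.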

[8] = qHTS assay to identify small molecule antagonists of the thyroid receptor (TR) signaling pathway (AID 743065); also: series mostly up to about 70 µM; nearly all actives have a fitted effect of over 55% in size
How it was run: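 GH3.TRE-Luc rat pituitary cells carrying two TR response elements driving luciferase were plated for 4 h, given compound plus 1 nM T3 (final), and incubated 23.5 h at 37 C. ONE-Glo luminescence measured reporter inhibition; CellTiter-Fluor fluorescence tracked cytotoxicity.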

[9] = tested on: thyroid hormone receptor (rat, GH3 cells); experiment: qHTS assay to identify small molecule agonists of the thyroid receptor (TR) signaling pathway (AID 743066; calls by dose curve)
[10] = molecular target: Estrogen receptor (Homo sapiens) (UniProt P03372); experiment: qHTS assay to identify small molecule antagonists of the estrogen receptor alpha (ER-alpha) signaling pathway (AID 743069; active = well fitted curve in the direction sought with a large enough effect in the signal ratio in the repeat runs, not every such curve was filed as active; the % refers to the signal ratio)
Chain of Estrogen receptor (Homo sapiens) (P03372 whole entry, looked up): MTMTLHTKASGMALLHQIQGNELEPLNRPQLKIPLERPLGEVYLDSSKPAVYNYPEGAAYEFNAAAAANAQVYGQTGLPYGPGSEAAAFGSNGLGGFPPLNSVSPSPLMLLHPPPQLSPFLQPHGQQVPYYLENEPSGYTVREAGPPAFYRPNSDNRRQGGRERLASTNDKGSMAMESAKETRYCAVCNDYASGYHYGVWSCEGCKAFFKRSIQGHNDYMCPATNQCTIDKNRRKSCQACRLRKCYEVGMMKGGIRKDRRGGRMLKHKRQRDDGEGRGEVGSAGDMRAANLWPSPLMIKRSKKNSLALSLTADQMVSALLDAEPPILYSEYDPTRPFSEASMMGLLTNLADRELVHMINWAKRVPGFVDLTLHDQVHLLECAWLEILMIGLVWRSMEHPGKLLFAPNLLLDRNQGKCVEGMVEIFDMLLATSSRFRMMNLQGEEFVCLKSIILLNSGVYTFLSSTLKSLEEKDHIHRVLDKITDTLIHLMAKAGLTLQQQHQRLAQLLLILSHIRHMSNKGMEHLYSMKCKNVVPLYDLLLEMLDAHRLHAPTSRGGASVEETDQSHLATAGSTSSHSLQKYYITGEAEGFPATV
How it was run: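 A 17beta-estradiol challenge was applied right after compound transfer to ER-alpha-UAS-bla HEK293 cells previously kept in charcoal-stripped serum. Plates stood 18 hr at 37C and 5% CO2; fluorescence was read following 2 hr FRET substrate loading at room temperature.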

[11] = qHTS assay to identify small molecule antagonists of the estrogen receptor alpha (ER-alpha) signaling pathway - cell viability counter screen (AID 743074; calls by dose curve;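 also: HEK293 cells carrying ER-alpha-UAS-bla reporter stimulated with 17beta-estradiol; nearly all actives have a fitted effect of over 45% in size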)
[12] = molecular target: Estrogen receptor (Homo sapiens) (UniProt P03372); experiment: qHTS assay to identify small molecule agonists of the estrogen receptor alpha (ER-alpha) signaling pathway (AID 743075; calls by dose curve;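 also: HEK293 GripTite cells with ER-alpha and UAS-driven beta-lactamase reporter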)
[13] = molecular target: Estrogen receptor (Homo sapiens) (UniProt P03372); experiment: qHTS assay to identify small molecule agonists of the estrogen receptor alpha (ER-alpha) signaling pathway using the BG1 cell line (AID 743079); also: nearly all actives have a fitted effect of over 20% in size
[14] = qHTS assay to identify small molecule antagonists of the estrogen receptor alpha (ER-alpha) signaling pathway using the BG1 cell line (AID 743080; calls by dose curve;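 also: BG1 cells stimulated with 17beta-estradiol alongside compound; series mostly up to about 70 µM; nearly all actives have a fitted effect of over 25% in size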)
How it was run: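 BG1-Luc-4E2 cells (endogenous full-length ER-alpha, 4xERE luciferase) hormone-starved 5 days in charcoal-stripped FBS, plated 4,000/well for 24 h, then compound plus 17beta-estradiol for 21.5 h at 37 C; ONE-Glo luminescence read.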

[15] = qHTS assay to identify small molecule antagonists of the estrogen receptor alpha (ER-alpha) signaling pathway using the BG1 cell line - cell viability counter screen (AID 743081);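 also: compound given together with 17beta-estradiol as the ER stimulus; series mostly up to about 70 µM; nearly all actives have a fitted effect of over 45% in size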
Aromatase (Homo sapiens) = Aromatase (Homo sapiens) (UniProt P11511); experiment: qHTS assay to identify aromatase inhibitors (AID 743083); also: series mostly up to about 70 µM; nearly all actives have a fitted effect of over 55% in size
Chain of Aromatase (Homo sapiens) (P11511 whole entry, looked up): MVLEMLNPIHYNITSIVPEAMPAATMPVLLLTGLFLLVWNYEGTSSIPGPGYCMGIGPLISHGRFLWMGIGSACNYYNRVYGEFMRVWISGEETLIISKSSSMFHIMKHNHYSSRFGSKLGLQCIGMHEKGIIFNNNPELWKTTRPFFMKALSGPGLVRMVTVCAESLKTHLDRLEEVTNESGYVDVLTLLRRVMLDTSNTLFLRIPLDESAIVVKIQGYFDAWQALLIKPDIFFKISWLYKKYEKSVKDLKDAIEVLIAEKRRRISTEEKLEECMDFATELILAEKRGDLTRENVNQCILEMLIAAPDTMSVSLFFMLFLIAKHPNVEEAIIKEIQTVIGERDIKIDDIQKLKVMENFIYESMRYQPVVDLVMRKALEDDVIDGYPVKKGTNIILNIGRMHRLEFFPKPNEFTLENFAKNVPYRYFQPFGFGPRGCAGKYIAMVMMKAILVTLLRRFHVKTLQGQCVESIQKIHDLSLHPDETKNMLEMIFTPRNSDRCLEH

[16] = molecular target: Androgen receptor (Homo sapiens) (UniProt P10275); experiment: qHTS assay to identify small molecule antagonists of the androgen receptor (AR) signaling pathway (AID 743035; active = well fitted inhibition curve with a large enough effect in the signal ratio in the repeat runs, not every such curve was filed as active; the % refers to the signal ratio)
Chain of Androgen receptor (Homo sapiens) (P10275 whole entry, looked up): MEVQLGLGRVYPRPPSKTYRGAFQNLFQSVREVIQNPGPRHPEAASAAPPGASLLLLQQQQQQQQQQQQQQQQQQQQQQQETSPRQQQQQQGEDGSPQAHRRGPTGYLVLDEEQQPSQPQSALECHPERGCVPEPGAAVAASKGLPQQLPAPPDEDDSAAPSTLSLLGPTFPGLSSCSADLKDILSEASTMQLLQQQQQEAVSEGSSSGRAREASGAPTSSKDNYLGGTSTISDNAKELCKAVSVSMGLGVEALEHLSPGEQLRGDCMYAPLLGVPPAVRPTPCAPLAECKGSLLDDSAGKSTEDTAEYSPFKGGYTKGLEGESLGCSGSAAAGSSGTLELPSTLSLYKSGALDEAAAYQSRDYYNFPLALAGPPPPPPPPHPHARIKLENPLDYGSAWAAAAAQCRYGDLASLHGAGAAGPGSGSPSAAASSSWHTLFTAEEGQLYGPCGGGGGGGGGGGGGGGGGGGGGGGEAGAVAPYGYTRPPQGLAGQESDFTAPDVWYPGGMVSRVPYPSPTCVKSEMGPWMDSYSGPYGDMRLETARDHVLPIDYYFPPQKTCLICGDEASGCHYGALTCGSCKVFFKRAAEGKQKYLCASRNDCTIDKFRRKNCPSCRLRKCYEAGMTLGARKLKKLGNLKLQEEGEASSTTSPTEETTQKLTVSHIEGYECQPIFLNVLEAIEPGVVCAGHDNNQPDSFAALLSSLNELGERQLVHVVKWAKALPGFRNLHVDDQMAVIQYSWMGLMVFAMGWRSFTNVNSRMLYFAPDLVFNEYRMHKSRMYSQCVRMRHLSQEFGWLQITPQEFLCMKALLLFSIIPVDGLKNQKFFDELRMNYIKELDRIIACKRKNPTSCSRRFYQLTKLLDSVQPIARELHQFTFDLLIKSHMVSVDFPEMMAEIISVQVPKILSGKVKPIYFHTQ
How it was run: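 R1881 agonist challenge of a HEK293 UAS-beta-lactamase AR reporter line in the presence of compound (16 h, 37C); signal taken as FRET fluorescence after 2 h with LiveBLAzer B/G substrate at room temperature.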

[17] = molecular target: Androgen receptor (Homo sapiens) (UniProt P10275); experiment: qHTS assay to identify small molecule agonists of the androgen receptor (AR) signaling pathway using the MDA cell line (AID 743040; also: nearly all actives have a fitted effect of over 20% in size)
How it was run: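 Cell-based luciferase reporter: MDA-kb2, MMTV promoter (AR + GR response elements). 16 h compound exposure at 37C; ONE-Glo, 30 min RT, luminescence.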

[18] = molecular target: Androgen receptor (Homo sapiens) (UniProt P10275); experiment: qHTS assay to identify small molecule antagonists of the androgen receptor (AR) signaling pathway using the MDA cell line (AID 743042; also: nearly all actives have a fitted effect of over 55% in size)
How it was run: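 MDA-kb2 cells (human breast carcinoma, stably carrying an MMTV-luciferase reporter responsive to AR and GR) were plated at 3,000 cells/well and preincubated 5 hr at 37C, then given compound plus R1881 agonist for 16 h. ONE-Glo luminescence was read.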

[19] = molecular target: Androgen receptor (Homo sapiens) (UniProt P10275); experiment: qHTS assay to identify small molecule agonists of the androgen receptor (AR) signaling pathway (AID 743036; active = well fitted activation curve with a large enough effect in the signal ratio in the repeat runs, with a control signal flat, not every such curve was filed as active; the % refers to the signal ratio)
How it was run: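 Agonist activity was scored by beta-lactamase reporter fluorescence in stably transfected HEK293 cells exposed to compounds for 16 h at 37C and 5% CO2. Substrate loading took 2 h at room temperature.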
% is scaled to controls: 0 for no effect and ±100 for the full control effect.

Cc1ccc(C#N)cc1
inactive: outcome [1] | Potency [2] | Potency [3] | Potency [4] | Potency [5] | Potency [6] | Potency [7] | Potency [8] | outcome [9] | outcome [10] | outcome [11] | Potency [12] | Potency [13] | outcome [14] | Potency [15] | Potency (Aromatase (Homo sapiens))

O=C(O)Cc1ccc(CCNS(=O)(=O)c2ccc(Cl)cc2)cc1
inactive: outcome [1] | Potency [2] | Potency [3] | Potency [4] | Potency [5] | Potency [6] | Potency [7] | Potency [8] | outcome [9] | outcome [10] | outcome [11] | Potency [12] | Potency [13] | outcome [14] | Potency [15] | Potency (Aromatase (Homo sapiens))

NC(=O)COCCN1CCN(C(c2ccccc2)c2ccc(Cl)cc2)CC1 (centres undefined)
inactive: outcome [1] | Potency [5] | outcome [16] | Potency [17] | Potency [6] | Potency [18] | outcome [10] | outcome [11] | Potency [12] | Potency [13] | outcome [14] | Potency [15] | Potency (Aromatase (Homo sapiens))
active: Potency [2] 33.5 µM | Potency [3] 8.41 µM | Potency [4] 26.6 µM | Potency [7] 23.7 µM

COCCCOCCCOC
inactive: outcome [1] | Potency [2] | Potency [3] | Potency [4] | Potency [5] | Potency [6] | Potency [7] | Potency [8] | outcome [9] | outcome [10] | outcome [11] | Potency [12] | Potency [13] | outcome [14] | Potency [15] | Potency (Aromatase (Homo sapiens))

CC(=O)c1ccccc1O
inactive: outcome [1] | Potency [2] | Potency [3] | Potency [4] | Potency [5] | Potency [6] | Potency [7] | Potency [8] | outcome [9] | outcome [10] | Potency [12] | Potency [13] | outcome [14] | Potency [15] | Potency (Aromatase (Homo sapiens))

CC(=O)CC(C)C
inactive: outcome [1] | Potency [2] | Potency [3] | Potency [4] | Potency [5] | outcome [16] | outcome [19] | Potency [17] | Potency [6] | Potency [18] | Potency [7] | Potency [8] | outcome [9] | outcome [11]

COC(=O)CC(C)=O
inactive: outcome [1] | Potency [2] | Potency [3] | Potency [4] | Potency [5] | Potency [6] | Potency [7] | Potency [8] | outcome [9] | outcome [11] | Potency [15] | Potency (Aromatase (Homo sapiens))

CC(=O)N(CC(O)CO)c1c(I)c(C(=O)NCCO)c(I)c(C(=O)NCC(O)CO)c1I (centres undefined)
inactive: outcome [1] | Potency [2] | Potency [3] | Potency [4] | Potency [5] | Potency [6] | Potency [7] | Potency [8] | outcome [9] | Potency [15] | Potency (Aromatase (Homo sapiens))

C[C@H]1C[C@@H](O)CC(C)(C)C1
inactive: outcome [1] | Potency [2] | Potency [3] | Potency [4] | Potency [5] | Potency [6] | Potency [7] | Potency [8] | outcome [9] | outcome [11] | Potency [15] | Potency (Aromatase (Homo sapiens))

C=CCCCCCCCCC=O
inactive: outcome [1] | Potency [2] | Potency [3] | Potency [4] | Potency [5] | Potency [6] | Potency [7] | outcome [9] | outcome [11] | Potency [12] | Potency [13] | outcome [14] | Potency [15] | Potency (Aromatase (Homo sapiens))

COC(C)(C)CCCC(C)CC=O (centres undefined)
inactive: outcome [1] | Potency [2] | Potency [3] | Potency [4] | Potency [5] | Potency [6] | Potency [7] | Potency [8] | outcome [9] | outcome [11] | Potency [15] | Potency (Aromatase (Homo sapiens))

N[C@H]1CN(c2c(F)cc3c(=O)c(C(=O)O)cn(C4C[C@H]4F)c3c2Cl)CC12CC2 (some centres undefined)
inactive: outcome [1] | Potency [2] | Potency [3] | Potency [4] | Potency [5] | Potency [6] | Potency [7] | outcome [9] | outcome [10] | outcome [11] | Potency [12] | Potency [13] | outcome [14] | Potency (Aromatase (Homo sapiens))

O=c1n(CCO)c(=O)n(CCO)c(=O)n1CCO
inactive: outcome [1] | Potency [2] | Potency [4] | Potency [5] | Potency [6] | Potency [7] | outcome [9] | outcome [10] | outcome [11] | Potency [12] | Potency [13] | outcome [14] | Potency [15] | Potency (Aromatase (Homo sapiens))
inactive and 61.1 µM (active): Potency [3]

C[C@](N)(Cc1ccc(O)cc1)C(=O)O
inactive: outcome [1] | Potency [2] | Potency [3] | Potency [4] | Potency [5] | Potency [6] | outcome [10] | outcome [11] | Potency [12] | Potency [13] | outcome [14] | Potency [15] | Potency (Aromatase (Homo sapiens))

Cc1cccc(C)c1NC(=O)C(C)N (centres undefined)
inactive: outcome [1] | Potency [2] | Potency [3] | Potency [4] | Potency [5] | Potency [6] | outcome [10] | outcome [11] | Potency [12] | Potency [13] | outcome [14] | Potency [15] | Potency (Aromatase (Homo sapiens))

CCCN1CCCC[C@H]1C(=O)Nc1c(C)cccc1C
inactive: outcome [1] | Potency [2] | Potency [3] | Potency [4] | Potency [5] | Potency [6] | Potency [7] | Potency [8] | outcome [9] | outcome [11] | Potency [15] | Potency (Aromatase (Homo sapiens))

COC(=O)c1ccc(C)cc1C1=NC(C)(C(C)C)C(=O)N1 (centres undefined)
inactive: outcome [1] | Potency [2] | Potency [3] | Potency [4] | Potency [5] | Potency [6] | Potency [7] | outcome [9] | outcome [11] | Potency [15] | Potency (Aromatase (Homo sapiens))

CCC(C)S (centres undefined)
inactive: viability change, negative = cytotoxic [1] -1.32% [at 3.15 µM] | activity change, negative = cytotoxicity [2] 25.1% [at 3.82 µM] | activity, negative = cytotoxicity [3] -7.66% [at 3.82 µM] | activity change, negative = cytotoxicity [4] 19.5% [at 3.83 µM] | activity change, negative = cytotoxicity [5] 6.76% [at 3.15 µM] | viability change, negative = cytotoxic [6] 8.95% [at 3.79 µM] | activity change, negative = cytotoxic [7] 23.6% [at 3.79 µM] | activity, negative = inhibition [8] 10.9% [at 3.79 µM] | activation [9] 1.37% [at 3.63 µM] | activity change, negative = cytotoxicity [15] 11% [at 3.79 µM] | activity, negative = inhibition (Aromatase (Homo sapiens)) 7.68% [at 3.79 µM]

NS(=O)(=O)c1cc(C(=O)O)cc(N2CCCC2)c1Oc1ccccc1
inactive: outcome [1] | Potency [2] | Potency [3] | Potency [4] | Potency [5] | Potency [6] | Potency [7] | outcome [9] | outcome [10] | outcome [11] | Potency [12] | Potency [13] | outcome [14] | Potency [15] | Potency (Aromatase (Homo sapiens))
